Source: PubChem BioAssay (NCATS)
Results filed as inconclusive are left out. Values without a mark were called inactive. The source made the active and inactive calls. Unless noted, calls come from the whole dose curve.

Target: Nucleoprotein (Lymphocytic choriomeningitis virus (strain Armstrong)) (UniProt P09992)
Test: qHTS for Inhibitors of the Functional Ribonucleoprotein Complex (vRNP) of Lymphocytic Choriomeningitis Arenaviruses (LCMV): LCMV Primary Screen - GLuc reporter signal (AID 1347086); note: nearly all actives have a fitted effect of over 70% in size; for activity change, negative = inhibition: % is set by controls: 0 for no effect and ±100 for the full control effect
Settings: LCMV minigenome vRNP cell assay, Gaussia luciferase reporter; series mostly up to 57.5 µM; activity change, negative = inhibition: at the top concentration
Potency is the fitted concentration of half-maximal effect.

Sequence of Nucleoprotein (Lymphocytic choriomeningitis virus (strain Armstrong)) (P09992 whole entry, looked up): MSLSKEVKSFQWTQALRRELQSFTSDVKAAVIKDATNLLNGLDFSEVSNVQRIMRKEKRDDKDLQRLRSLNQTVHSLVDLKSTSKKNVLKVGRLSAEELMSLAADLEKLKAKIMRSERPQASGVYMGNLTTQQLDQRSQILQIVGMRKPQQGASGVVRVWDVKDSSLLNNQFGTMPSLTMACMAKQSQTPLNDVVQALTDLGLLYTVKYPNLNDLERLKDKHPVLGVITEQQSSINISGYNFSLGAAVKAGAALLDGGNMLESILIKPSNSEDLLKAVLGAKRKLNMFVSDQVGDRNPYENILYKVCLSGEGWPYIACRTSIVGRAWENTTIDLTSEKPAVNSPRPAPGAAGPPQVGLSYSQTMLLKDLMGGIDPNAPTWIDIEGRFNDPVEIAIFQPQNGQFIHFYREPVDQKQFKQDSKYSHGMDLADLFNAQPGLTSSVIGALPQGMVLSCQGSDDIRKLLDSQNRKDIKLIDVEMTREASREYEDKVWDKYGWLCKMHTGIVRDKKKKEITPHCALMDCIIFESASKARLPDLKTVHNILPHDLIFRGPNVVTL

For `COc1cc(NS(C)(=O)=O)ccc1Nc1c2ccccc2nc2ccccc12`, the Potency was 5620 nM (active).

Compared with `CCCCOC(=O)c1ccc(N)cc1`, `Nc1ccc(C(=O)Nc2ccccc2N)cc1` is higher in “activity change, negative = inhibition” value: 9.42% for the first, 23.9% for the second.

Compared with `Cc1ccccc1C(=O)Nc1ccc(C(=O)N2CCCC(N(C)C)c3ccccc32)cc1` (stereo not drawn), `CNC(=O)c1ccccc1Sc1ccc2c(/C=C/c3ccccn3)n[nH]c2c1` is higher in “activity change, negative = inhibition” value: -38.5% for the first, 2.58% for the second.

First: O=C(NCC1CCCCN1)c1cc(OCC(F)(F)F)ccc1OCC(F)(F)F (stereo not drawn)
Second: C[C@](O)(CS(=O)(=O)c1ccc(F)cc1)C(=O)Nc1ccc(C#N)c(C(F)(F)F)c1
The “activity change, negative = inhibition” value of the first is higher: -4.8% for the first, -31% for the second.

Going from `CC(C=CC1=C(C)CCCC1(C)C)=CC=CC(C)=CC(=O)O` to `CCCC(=O)O[C@]1(C(=O)CO)CC[C@H]2[C@@H]3CCC4=CC(=O)CC[C@]4(C)[C@H]3[C@@H](O)C[C@@]21C`, the “activity change, negative = inhibition” value falls from 12.4% to -0.755%.

Going from `Cc1cc(O)c2ccccc2c1O` to `CNCCCCOc1ccccc1Cc1ccccc1`, the “activity change, negative = inhibition” value rises from -49.1% to -27.3%.

First: Nc1cc(C(Cl)=C(Cl)Cl)c(S(N)(=O)=O)cc1S(N)(=O)=O
Second: COc1cc(C)nc(-n2nc(C)cc2OC)n1
The “activity change, negative = inhibition” value of the first is higher: 34% for the first, -0.225% for the second.

Compared with `COCC(=O)Nc1c(I)c(C(=O)NCC(O)CO)c(I)c(C(=O)N(C)CC(O)CO)c1I` (stereo not drawn), `CCCCCCNC(=O)n1cc(F)c(=O)[nH]c1=O` is lower in “activity change, negative = inhibition” value: 3.64% for the first, -33.8% for the second.

Compared with `CCCCCCCCCC(=O)O[C@H]1CC[C@H]2[C@@H]3CCC4=CC(=O)CC[C@@H]4[C@H]3CC[C@]12C`, `N#C[C@H]1C[C@H]2C[C@@H]2N1C(=O)[C@@H](N)C12CC3CC(CC(O)(C3)C1)C2` is lower in “activity change, negative = inhibition” value: 22.1% for the first, -9.6% for the second.

Tested on: not listed separately
Test: qHTS of pediatric cancer cell lines to identify multiple opportunities for drug repurposing: Primary screen for TC32 cells (AID 1347089; active = well fitted cell-killing curve with a large enough effect; note: nearly all actives have a fitted effect of over 60% in size; for activity change, negative = cytotoxic: % is set by controls: 0 for no effect and ±100 for the full control effect)
Settings: TC32 Ewing sarcoma viability, CellTiter-Glo luminescence, 48 h; series mostly up to 45.8 µM; activity change, negative = cytotoxic: at the top concentration
Procedure, shortened: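 In the primary qHTS, MIPE compounds were tested at 11 concentrations (0.78 nM to 46 µM) and NPC compounds at 8 (0.59 nM to 46 µM) on TC32 cells for 48 h. CellTiter-Glo luminescence gave viability.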

With `CCN(CC)C(=O)[C@@H]1C=C2c3cccc4[nH]cc(c34)C[C@H]2N(C)C1` the “activity change, negative = cytotoxic” value was -6.67% [at 154 µM].

First: C[C@]12Cc3cn[nH]c3C[C@@H]1CC[C@@H]1[C@@H]2CC[C@@]2(C)[C@H]1CC[C@]2(C)O
Second: C[C@](O)(CS(=O)(=O)c1ccc(F)cc1)C(=O)Nc1ccc(C#N)c(C(F)(F)F)c1
The “activity change, negative = cytotoxic” value of the first is lower: 3.4% for the first, 10.1% for the second.

With `CC(Cc1ccccc1)N(C)Cc1ccco1` (stereo not drawn) the “activity change, negative = cytotoxic” value was 7.59%.

In the case of `COc1cccc2c1C(=O)c1c(O)c3c(c(O)c1C2=O)C[C@@](O)(C(=O)CO)CC3OC1CC(N2CCOC(OC)C2)C(O)C(C)O1` (stereo partly drawn), the Potency is reported as 26.4 nM (active).

Tested on: not listed separately
Test: qHTS of pediatric cancer cell lines to identify multiple opportunities for drug repurposing: Primary screen for DAOY cells (AID 1347090; active = well fitted cell-killing curve with a large enough effect; note: nearly all actives have a fitted effect of over 55% in size;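 for activity change, negative = cytotoxic: plate controls were DMSO for no effect and bortezomib for full effect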)
Settings: DAOY medulloblastoma viability, CellTiter-Glo luminescence, 48 h; series mostly up to 46 µM; activity change, negative = cytotoxic: at the top concentration
Procedure, shortened: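 Cell viability, CellTiter-Glo luminescence; 500-1,000 cells/well, 8- or 11-point titration, 48 h compound exposure at 37 degrees C, 5% CO2. Controls: DMSO neutral, bortezomib 2.3 µM final as positive.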

For `CCN(CC)C(=O)[C@@H]1C=C2c3cccc4[nH]cc(c34)C[C@H]2N(C)C1`, the “activity change, negative = cytotoxic” value was -19.6% [at 155 µM].

In the case of `O=C1c2ccccc2C(=O)C1C(=O)C(c1ccccc1)c1ccccc1`, the Potency is reported as 26600 nM (active).
With `COc1cccc2c1C(=O)c1c(O)c3c(c(O)c1C2=O)C[C@@](O)(C(=O)CO)CC3OC1CC(N2CCOC(OC)C2)C(O)C(C)O1` (stereo partly drawn) the Potency was 42.2 nM (active).
With `C[C@](O)(CS(=O)(=O)c1ccc(F)cc1)C(=O)Nc1ccc(C#N)c(C(F)(F)F)c1` the Potency was 743 nM (active).

Going from `CC(Cc1ccccc1)N(C)Cc1ccco1` (stereo not drawn) to `CCCCCCCCCC(=O)O[C@H]1CC[C@H]2[C@@H]3CCC4=CC(=O)CC[C@@H]4[C@H]3CC[C@]12C`, the “activity change, negative = cytotoxic” value rises from 4.48% to 8.86%.
